M18AAP inhibitor – PfM18AAP inhibitors, malaria aminopeptidase, primary screen, biochemical, QFRET, recombinant enzyme; hit rate 1.2% among 290,000; inhibition, % at 7.35 µM; M18 aspartyl aminopeptidase (Plasmodium falciparum 3D7); H-Glu-NHMec fluorogenic cleavage; AID 1822, 2009;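 active = inhibition above the campaign mean inhibition over all tested compounds plus 3 SD, cut at about 28% in these data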;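 also: 0% = plate median of test compound wells and 100% = 2 mM ZnCl2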
Calb FLC – C. albicans growth inhibition with fluconazole, primary screen, CaCi-2 strain, Alamar Blue fluorescence; hit rate 0.57% among 300,000; C. albicans CaCi-2 (fluconazole-resistant clinical isolate) + fluconazole, 48 h; growth inhibition, % (no concentration beside the values); AID 1979, 2009;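 active = growth inhibition above about 58% in most replicates, limit read from the data, passing the limit was not always enough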;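 also: all wells also contain fluconazole at 8 µg/ml as a sub-toxic cotreatment; 0% = median of DMSO wells and 100% = median of geldanamycin control wells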
CTSL1 counter – Fasciola hepatica cathepsin L1 inhibitors, primary screen, counter-screen for PFM18AAP inhibitor project, biochemical, QFRET, fluorogenic peptide substrate; AID 1906, 2009; recombinant F. hepatica cathepsin L1, Z-Leu-Arg-MCA fluorescence; hit rate 0.49% among 300,000; inhibition, % at 5.96 µM;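 active = inhibition above the mean of all tested compounds plus 3 SD, set per screening campaign, cut at about 17% in these data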;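 also: 0% = plate median of test compound wells and 100% = 1 µM Z-Phe-Ala-diazomethylketone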
Rin1-Abl PPI inh – inhibitors of Rin1-Abl protein binding, primary screen, biochemical, TR-FRET; hit rate 0.4% among 360,000; inhibition, % at 7.35 µM; in the data active = inhibition above about 5%, passing the limit was not always enough
Active calls of the source: *. Shown are actives, neighbours in structure and some others; about 2.1% of the full set was active somewhere.

How did CC(=O)Nc1ccc(C(=O)NCC2(N3CCCCC3)CCCCC2)cc1 do in these assays?
M18AAP inhibitor: 14.2; Calb FLC: -8.2; CTSL1 counter: 20.6*; Rin1-Abl PPI inh: -0.8

How did O=C(Nc1ccncc1)c1ccc(Cl)cc1 do in these assays?
M18AAP inhibitor: 1.7; Calb FLC: -0.7; CTSL1 counter: -0.4; Rin1-Abl PPI inh: 0.1

Results for COc1ccccc1CNC(=O)CCS(=O)(=O)c1ccc(Cl)cc1 ?
Calb FLC: -7.5; CTSL1 counter: 28.6*; Rin1-Abl PPI inh: -0.4

What do the screens show for `Cc1cc(-c2ccc(N=Nc3c(S(=O)(=O)O)cc4cc(S(=O)(=O)O)cc(N)c4c3O)c(C)c2)ccc1N=Nc1c(S(=O)(=O)O)cc2cc(S(=O)(=O)O)cc(N)c2c1O`?
CTSL1 counter: 27.2*

What do the screens show for `CN(C(=O)c1ccc(NC(=O)Cc2ccc(NC(=O)C3CCN(C(=O)C4CCCCC4)CC3)cc2)cc1)C1CCCC1`?
Rin1-Abl PPI inh: 4.0

Results for COc1cc(/C=C2\C(=N)N3N=C(S(C)(=O)=O)SC3=NC2=O)ccc1OC(=O)c1ccco1 ?
M18AAP inhibitor: 2.9; Calb FLC: 35.7; CTSL1 counter: -2.1; Rin1-Abl PPI inh: 0.5

What do the screens show for `CCOC(=O)C1(CCCc2ccccc2)CCN(C(=O)c2cc(C)nn2CC)CC1`?
M18AAP inhibitor: -1.4; Calb FLC: 3.5; CTSL1 counter: 0.7; Rin1-Abl PPI inh: -1.5

What do the screens show for `O=C(COC(=O)c1ccc2ncsc2c1)NC(=O)c1ccccc1`?
M18AAP inhibitor: 30.7*; Calb FLC: 2.2; CTSL1 counter: -6.8; Rin1-Abl PPI inh: -1.7

How did O=C(Nc1cccc(F)c1)c1ccc2ncsc2c1 do in these assays?
M18AAP inhibitor: -5.6; Calb FLC: 111.0*; CTSL1 counter: -0.7; Rin1-Abl PPI inh: 2.4

Results for Fc1cccc(C2NC(=S)NC3=C2N2CCC3CC2)c1 (centres undefined) ?
M18AAP inhibitor: 9.9; Calb FLC: 9.9; CTSL1 counter: 1.4; Rin1-Abl PPI inh: -3.2

Results for Cc1[nH]nc(-c2ccc(O)c(C)c2O)c1-c1cnn(-c2ccccc2)c1 ?
M18AAP inhibitor: 16.5; Calb FLC: 106.0*; CTSL1 counter: 0.9; Rin1-Abl PPI inh: -0.2

What do the screens show for `COC(=O)[C@@]12CCCCN1[C@H](c1ccc(-c3cccc(Cl)c3)c(OC)c1)[C@H]1C(=O)N(C)C(=O)[C@H]12`?
Calb FLC: 12.4; CTSL1 counter: 3.3; Rin1-Abl PPI inh: -0.7

Results for Cc1ccc(/C=C2\SC(=S)N(c3cccnc3)C2=O)o1 ?
M18AAP inhibitor: 31.3*; Calb FLC: -1.4; CTSL1 counter: 5.0; Rin1-Abl PPI inh: -2.6

What do the screens show for `CC(C)C(NC(=O)c1ccc(C(C)(C)C)cc1)C(=O)N1CCCC1` (centres undefined)?
M18AAP inhibitor: -15.4; Calb FLC: -14.7; CTSL1 counter: 4.1; Rin1-Abl PPI inh: 1.6

Results for CCN=c1scc(C)n1/N=C/c1cc(Br)c(O)c(Br)c1 ?
M18AAP inhibitor: 30.4*; Calb FLC: 44.2; CTSL1 counter: 6.2; Rin1-Abl PPI inh: -2.7

Results for CC1CCCC(NC(=O)CN2C(=O)NC(Cc3c[nH]c4ccccc34)C2=O)C1C (centres undefined) ?
Rin1-Abl PPI inh: -1.6

Results for CCOC(=O)Nc1sc2c(c1C(=O)OCC)CCC2 ?
M18AAP inhibitor: -8.3; Calb FLC: 13.9; CTSL1 counter: 0.6; Rin1-Abl PPI inh: -3.0

How did O=S(=O)(NCc1ccccn1)c1cc(OCC(F)(F)F)ccc1OCC(F)(F)F do in these assays?
M18AAP inhibitor: 1.0; Calb FLC: -2.1; CTSL1 counter: 2.5; Rin1-Abl PPI inh: 1.2

What do the screens show for `Cc1cc(C)nc(NS(=O)(=O)c2ccc(NC(=O)COc3ccccc3)cc2)n1`?
M18AAP inhibitor: -0.3; Calb FLC: 79.5*; CTSL1 counter: -0.5; Rin1-Abl PPI inh: 1.0

How did O=C(c1nc[nH]c1C(=O)N1CCN(c2ccccc2)CC1)N1CCN(c2ccccc2)CC1 do in these assays?
Rin1-Abl PPI inh: 5.6

How did C=CCn1c(SCC(=O)N(CC)c2c(N)n(Cc3ccccc3)c(=O)[nH]c2=O)nnc1-c1ccccc1OC do in these assays?
Rin1-Abl PPI inh: 2.3

How did CC(C)CCOC(=O)C[N+](C)(C)CCOC1CC2CCC1(C)C2(C)C (centres undefined) do in these assays?
M18AAP inhibitor: -0.1; Calb FLC: 102.7*; CTSL1 counter: 10.9; Rin1-Abl PPI inh: 0.7

Results for CC(=O)N1CCc2c(sc(NC(=O)c3cccc(N4C(=O)CCC4=O)c3)c2C(N)=O)C1 ?
M18AAP inhibitor: 7.9; Calb FLC: -2.0; CTSL1 counter: 25.2*; Rin1-Abl PPI inh: -1.5

What do the screens show for `Cc1ccc(C)c(NC(=S)c2ccc3ccccc3n2)c1`?
M18AAP inhibitor: -11.0; Calb FLC: -1.8; CTSL1 counter: -0.3; Rin1-Abl PPI inh: -1.2

What do the screens show for `CCN(Cc1ccccc1)C(=O)CCS(=O)(=O)c1cc2c(cc1Cl)NC(=O)CO2`?
M18AAP inhibitor: -5.2; Calb FLC: -1.6; CTSL1 counter: 1.0; Rin1-Abl PPI inh: -0.5

Results for CC(Oc1ccc2c(-c3ccccc3)cc(=O)oc2c1)C(=O)N1CCC[C@@H]1C(N)=O (some centres undefined) ?
M18AAP inhibitor: 4.2; Calb FLC: -1.9; CTSL1 counter: 42.4*; Rin1-Abl PPI inh: 1.4

How did Cc1ccsc1-c1nc(-c2ccccc2)c(-c2ccccc2)[nH]1 do in these assays?
M18AAP inhibitor: -2.1; Calb FLC: 1.2; CTSL1 counter: 18.6*; Rin1-Abl PPI inh: 1.8

What do the screens show for `O=C1CCc2ccc(OCCCCN3CCN(c4cccc(Cl)c4Cl)CC3)cc2N1`?
M18AAP inhibitor: 12.8; Calb FLC: 105.1*; CTSL1 counter: -4.1; Rin1-Abl PPI inh: -2.8

Results for CC(=O)NNC(=S)NC(=O)c1ccccc1 ?
M18AAP inhibitor: 48.5*; Calb FLC: -12.0; CTSL1 counter: 0.1; Rin1-Abl PPI inh: 3.0

Results for CN1CCN(C(c2cccnc2)c2ccc3cccnc3c2O)CC1 (centres undefined) ?
M18AAP inhibitor: -1.3; Calb FLC: 88.9*; CTSL1 counter: -0.2; Rin1-Abl PPI inh: 5.2

Results for CC(=O)Nc1cccc(NC(=O)C2CCCN2C(=O)Nc2ccc(Cl)cc2)c1 (centres undefined) ?
M18AAP inhibitor: 8.3; Calb FLC: 114.1*; CTSL1 counter: -1.9; Rin1-Abl PPI inh: 3.3

What do the screens show for `COc1cccc(CC(=O)Nc2ccccc2N2CCCC2)c1`?
M18AAP inhibitor: 2.4; Calb FLC: -4.5; CTSL1 counter: -2.5; Rin1-Abl PPI inh: 0.8

What do the screens show for `COc1cccc(/C=C2\N=C(C3CCCCC3)OC2=O)c1OC`?
M18AAP inhibitor: 0.2; Calb FLC: 0.5; CTSL1 counter: 19.8*; Rin1-Abl PPI inh: 2.3

How did O=C(Nc1ccn(CCCNCc2ccc3c(c2)OCO3)c(=O)n1)OCc1ccccc1 do in these assays?
Rin1-Abl PPI inh: -2.0

Source: PubChem
